Assay outcomes from PubChem BioAssay.
NCOA2 inhibitor – inhibits human steroid receptor coactivator 2 | inhibition, % at 9 µM | hit rate 0.17% among 370,000 | Q15596 | HEK293 GAL4-SRC2 luciferase reporter, luminescence;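 active means inhibition above the mean inhibition of all tested compounds plus 3 SD, set per campaign, cut at about 52% in these data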;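 further: 0% = DMSO treated cells and 100% = cells given Gossypol at 36 µM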
Gli-Sufu block – antagonists of Gli-Sufu signaling; Sufu-KO-LIGHT fibroblasts, Gli luciferase reporter luminescence; inhibition, % at 5 µM; hit rate 0.74% among 340,000; AID 588413;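 active means inhibition above about 55%, limit read from the data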;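 further: 0% = DMSO-treated cells and 100% = wells with medium but no cells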
Shn3 3UTR inh – inhibitors of Schnurri-3 3'UTR reporter in osteoblasts. inhibition, % at 12.5 µM. hit rate 0.52% among 360,000. AID 588674. Clone20 osteoblast Shn3 3'UTR firefly luciferase, 24 h;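 active means mean inhibition of at least 75% with every replicate also reaching 75%; inconclusive means mean inhibition at least 75% but some replicate below; inactive means mean inhibition below 75%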;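 further: 0% = median of neutral control wells and 100% = pilot-screen positive control compound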
LRH-1 inv ag – NR5A2 inverse agonism in reporter assay | O00482 | HEK293T StAR-luciferase reporter, LRH-1 transfected, 24 h | inhibition, % at 3.6 µM | hit rate 0.13% among 360,000 | AID 602396;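 active means inhibition above the mean inhibition of all tested compounds plus 3 SD, cut at about 73% in these data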;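 further: 0% = DMSO wells and 100% = reporter-only cells lacking LRH-1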
Target sequence (O00482 whole entry, looked up): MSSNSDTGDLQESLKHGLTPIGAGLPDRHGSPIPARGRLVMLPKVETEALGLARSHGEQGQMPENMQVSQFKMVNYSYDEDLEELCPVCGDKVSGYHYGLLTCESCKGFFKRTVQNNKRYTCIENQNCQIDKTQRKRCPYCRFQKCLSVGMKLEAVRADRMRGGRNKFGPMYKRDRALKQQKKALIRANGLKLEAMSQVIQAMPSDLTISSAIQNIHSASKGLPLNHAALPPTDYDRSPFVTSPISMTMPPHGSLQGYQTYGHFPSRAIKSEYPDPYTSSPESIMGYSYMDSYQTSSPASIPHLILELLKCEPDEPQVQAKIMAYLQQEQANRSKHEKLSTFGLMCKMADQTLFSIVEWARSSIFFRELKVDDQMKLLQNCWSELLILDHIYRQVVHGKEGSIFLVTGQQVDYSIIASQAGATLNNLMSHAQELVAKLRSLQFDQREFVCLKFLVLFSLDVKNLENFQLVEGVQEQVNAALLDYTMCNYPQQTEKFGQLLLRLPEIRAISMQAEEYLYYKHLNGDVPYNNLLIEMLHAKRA
SRC3 inh – inhibits human SRC3 coactivator; Q9Y6Q9; HEK293 GAL4-SRC3 luciferase reporter, luminescence; inhibition, % at 3.6 µM; hit rate 0.17% among 360,000;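 active means inhibition above a per-campaign cutoff, the mean of all compounds plus 3 SD, cut at about 60% in these data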;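 further: 0% = DMSO-treated cells and 100% = gossypol-treated cells at 36 µM; higher means less SRC3-driven luciferase light from the GAL4 reporter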
SRC1 inh – inhibitors of human steroid receptor coactivator 1 (SRC1) | inhibition, % at 3.6 µM | Q15788 | hit rate 0.12% among 360,000 | HEK293 GAL4-SRC1 luciferase reporter, luminescence;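 active means inhibition above the campaign mean plus 3 SD, with each screening campaign given its own cutoff, cut at about 60% in these data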;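 further: 0% = DMSO treated cells and 100% = gossypol at 36 µM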
Gli antag conf – confirmation of Gli-SUFU pathway antagonists. Sufu-KO-LIGHT cells, Gli luciferase reporter, luminescence. shares compounds with Gli-Sufu block. hit rate 40% among 2,500. inhibition, % at 5 µM;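 active means mean inhibition at 5 µM reaching about 45%, limit read from the data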;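 further: plate controls were DMSO-treated cells for no effect and wells lacking cells for full effect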
Gli cytotox – cytotoxicity counter-screen for Gli-SUFU antagonists; AID 651994; cytotoxicity, % at 5 µM; Sufu-KO-LIGHT cells cytotoxicity, ATP luminescence; shares compounds with Gli-Sufu block; hit rate 32% among 2,500;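 active means mean cytotoxicity at 5 µM above about 25%, limit read from the data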;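 further: cells exposed to compound overnight for roughly 16 to 18 hours; plate controls were DMSO wells with cells for no effect and medium without cells for full effect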
Wnt3a counter – inhibits Wnt3a reporter, counter-screen for Gli-SUFU antagonists | Wnt-LIGHT cells, Wnt3a-driven luciferase reporter, luminescence | hit rate 20% among 2,500 | shares compounds with Gli-Sufu block | inhibition, % at 6.25 µM;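 active means mean inhibition above about 25%, limit read from the data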
The depositor's hits bear a star; ? = inconclusive; . = no result given. Shown are actives, neighbours in structure and some others; about 1.1% of the full set was active somewhere.

SMILES | NCOA2 inhibitor | Gli-Sufu block | Shn3 3UTR inh | LRH-1 inv ag | SRC3 inh | SRC1 inh | Gli antag conf | Gli cytotox | Wnt3a counter
CCOC(=O)N1CCN(C(=O)C[C@H]2C[C@@]3(C(=O)OC)C(=C[C@H](C(C)C)O[C@@H]3C3CC3)N(CCc3ccc(OC)c(OC)c3)C2=O)CC1 | -46.2 | . | . | . | . | . | . | . | .
COc1ccccc1CCNC(=O)c1cc(-c2ccncc2)nc2ccc(Br)cc12 | -20.0 | 67.4* | 24.0 | -6.0 | 2.8 | -17.7 | 32.0 | 25.5* | 3.6
Cc1nc2cccc(C)n2c(=O)c1Cl | 20.0 | 55.7* | -1.9 | -1.1 | 12.4 | 0.2 | 10.0 | 15.6 | 7.2
Cc1c(C(C)C)c(=O)n(-c2ccc(S(=O)(=O)NC3CCCCC3)cc2)n1C | 7.3 | 68.4* | 88.0* | 43.5 | 28.3 | 20.8 | 60.3* | 25.3* | -4.3
O=[N+]([O-])c1ccc(OCCCN2CCC(C(O)(c3ccccc3)c3ccccc3)CC2)c(Cl)c1 | -0.1 | . | . | . | . | . | . | . | .
CCn1cc(CNC(=O)C2CCC(=O)N(Cc3ccccc3F)C2)cn1 (stereo unspecified) | -9.3 | 50.6 | 7.9 | -11.2 | -8.4 | -11.4 | 20.9 | -1.6 | 15.1
O=C(Nc1nnc(-c2cccs2)o1)c1cccc(F)c1 | -22.5 | 50.5 | 9.6 | -15.8 | -30.0 | -0.8 | 14.8 | 24.1 | -35.5
CCOC(=O)c1c(NC=O)sc2c1CCC2 | 15.1 | 69.7* | 10.6 | 10.2 | 21.5 | 15.2 | 11.9 | -3.9 | 20.7
Cc1nc2ccc(Br)cn2c(=O)c1Cl | 11.3 | 2.4 | 5.9 | -5.5 | -3.5 | -25.2 | . | . | .
CCN1CCN(C(=O)c2cc(COc3ccc4ncccc4c3)on2)CC1 | 1.3 | 30.5 | 54.2 | 12.5 | 6.0 | 19.9 | . | . | .
CCNC(=O)C(=O)NCC(c1cccs1)S(=O)(=O)c1ccc(C)cc1 (stereo unspecified) | 7.6 | 52.5 | 8.5 | -8.1 | 6.5 | -8.0 | 12.1 | 6.5 | 0.3
COc1ccc(-c2c[n+](CC(=O)OC3CC(C)CCC3C(C)C)c3n2CCC3)cc1 (stereo unspecified) | 5.3 | 89.8* | 82.1 | 45.1 | 56.7 | 9.8 | 89.5* | 26.0* | 19.9
CN(CCCNC(=O)c1nn(C)c2c1CS(=O)(=O)c1ccccc1-2)Cc1ccccc1 | -24.3 | 20.3 | -4.4 | 10.1 | -27.0 | -5.5 | . | . | .
Cc1ccc2[nH]c(=O)c(CN(Cc3cccs3)Cc3nnnn3CC3CCCO3)cc2c1 (stereo unspecified) | -8.6 | 54.2 | 9.0 | 30.3 | -18.9 | -5.5 | 21.1 | 13.7 | -16.9
Cc1ccc(NC(=O)Cc2nn(C)c(=O)c3ccccc23)cc1F | 19.1 | 66.7* | 83.1 | 12.4 | 17.1 | 13.5 | 66.4* | 29.2* | 2.3
Cc1[nH]c2ccccc2c1SCc1nnc(SCc2ccc(Cl)cc2)n1C | 21.7 | 50.7 | 19.6 | -0.9 | 30.6 | 6.8 | 23.9 | 3.5 | 43.0*
COc1ccccc1CCN1CCCC(CN(C)Cc2ccc(OCCO)cc2)C1 (stereo unspecified) | 2.4 | 55.0 | -0.8 | -6.4 | 6.6 | 1.9 | 28.1 | 8.2 | -9.5
COc1ccc2ccccc2c1CN(C)Cc1ccccc1 | 4.5 | 82.6* | 10.5 | 0.2 | -12.4 | -19.5 | 17.7 | 14.2 | -7.2
CS(=O)(=O)c1ccc(C(=O)OCC(=O)NC(=O)C2CCCCC2)cc1[N+](=O)[O-] | -4.3 | 65.1* | 36.7 | 0.2 | 1.4 | -2.2 | 14.2 | 3.1 | 8.6
CC(C)c1nnc(NC(=O)CS(=O)(=O)Cc2ccccc2)s1 | -22.2 | 10.0 | -10.2 | 8.7 | 1.1 | -8.5 | . | . | .
COC(=O)c1cc(S(=O)(=O)N2CCCN(C(C)=O)CC2)cn1C | 10.7 | . | . | . | . | . | . | . | .
Cn1c(O)c(N=NC(=O)CNC(=O)c2cccnc2)c2ccccc21 | -36.9 | 51.1 | -7.9 | 23.3 | -1.2 | -1.2 | 25.2 | 0.5 | 3.9
CC1(C)C(c2ccco2)=[N+]([O-])C2(CCCCC2=O)N1O (stereo unspecified) | 14.4 | 1.5 | -17.8 | -1.4 | 6.1 | 14.9 | . | . | .
O=C(c1ccccc1)c1cc([N+](=O)[O-])ccc1N1CCOCC1 | 12.9 | 50.0 | -2.2 | 26.9 | 8.3 | -8.6 | 55.6* | 53.0* | -42.1
CCOCCOC(=O)c1[nH]c2c(c1C)C(=O)CC(c1cccs1)C2 (stereo unspecified) | 26.8 | 30.9 | -7.5 | 27.9 | -0.7 | 9.8 | . | . | .
SMILES | NCOA2 inhibitor | Gli-Sufu block | Shn3 3UTR inh | LRH-1 inv ag | SRC3 inh | SRC1 inh | Gli antag conf | Gli cytotox | Wnt3a counter
C/C(=N\NC(=O)C(=O)Nc1ccc(C)c(Cl)c1)c1ccncc1 | 7.0 | 62.0* | 80.8 | 2.9 | 25.0 | -4.2 | 62.1* | 32.2* | 24.3
CC(=O)OCC1=C(C(=O)O)N2C(=O)C(NC(=O)c3ccc(COc4ccc(Cl)cc4)o3)C2SC1 (stereo unspecified) | 6.7 | 51.0 | -29.2 | 9.9 | 4.1 | -21.6 | 10.4 | 8.0 | -14.4
CCCCNCCCOc1ccc(C)cc1Br | -9.7 | 67.3* | 8.2 | 8.8 | 24.5 | -3.5 | 24.8 | 9.6 | -20.9
Clc1cccc(OCCCN2CCCC2)c1Cl | 17.4 | 20.5 | -17.3 | 1.7 | 9.6 | 10.9 | . | . | .
CCN(Cc1ccncc1)C(=O)c1cc(COc2ccc(F)cc2F)on1 | -11.0 | 50.8 | 23.3 | 14.2 | 3.0 | -10.2 | 31.7 | -8.0 | -22.5
Cc1cc(Nc2ccccc2)nc(NCc2ccccc2)n1 | 28.3 | 68.2* | 84.1 | 19.3 | 0.1 | 10.2 | 58.5* | 32.8* | 25.3*
O=c1[nH]c(/C=C2\C=Nc3ccccc32)c(O)n1Cc1ccccc1F | 12.9 | 56.2* | 70.5 | -18.5 | 6.0 | -26.5 | 65.3* | 26.7* | 10.4
Cn1nc(CC(=O)Nc2ccc3c(c2)OCCO3)c2ccccc2c1=O | -2.3 | 66.0* | ? | 38.5 | 35.2 | 11.8 | 67.9* | 30.6* | 41.5*
CN1/C(=C\C(=S)NC(=O)c2ccc([N+](=O)[O-])cc2)C(C)(C)c2ccccc21 | -9.2 | 61.8* | 16.2 | 11.6 | 17.3 | -7.4 | 16.5 | 20.1 | 25.8*
CCn1c(SCC(=O)Nc2ccc(C(N)=O)cc2)nc2sc(C)c(C)c2c1=O | -62.3 | . | . | . | . | . | . | . | .
CCCC/C=C1/[C@H](c2ccc(Cl)cc2)N(Cc2ccc3c(c2)OCO3)C2=N[C@H](c3ccccc3)CC(=O)N21 | 22.7 | . | . | . | . | . | . | . | .
COc1ccc(NC(=O)N2CCC(c3nc4ccc(Cl)cc4[nH]3)CC2)cc1OC | 20.2 | . | . | . | . | . | . | . | .
COc1ccc(N2CC(O)(c3ccc(OC(F)F)cc3)[N+]3=C2CCCC3)cc1 (stereo unspecified) | -43.5 | 12.7 | 17.5 | 0.6 | 4.6 | 8.3 | . | . | .
CCOC(=O)C1(CCc2ccccc2)CCN(Cc2ccc(C(=O)OC)cc2)CC1 | -9.7 | 14.5 | 11.7 | 14.4 | -35.5 | -9.9 | . | . | .
C/C(=N\NC(=O)c1c[nH]c2ccccc12)c1ccccn1 | -9.7 | -57.9 | 69.4 | -64.6 | -65.1 | -75.2 | . | . | .
Cc1cc(C)cc(NC(=O)OC2CC3CC2[C@H]2CCCCN2[C@H]3C)c1 (stereo partly specified) | -3.3 | . | . | . | . | . | . | . | .
COc1ccc(S(=O)(=O)Nc2ccccn2)cc1 | -2.7 | -4.7 | -13.1 | -4.1 | 0.6 | -0.8 | . | . | .
